# Reference: PubChem BioAssay (NCI)
# About 83,000 compounds went through this panel and 20% of them were active in at least one assay; those are over-represented in the sample as a whole.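 48-hour exposure, single concentration, 96-well plates; percent growth endpoint where 0 means no net growth. Active: below 10.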 A number with no mark means an inactive call. Active and inactive are the calls of the source.
# Tested on: M14 melanoma
# Test: NCI-60 one-dose screen, 48 h (100 = growth as untreated, 0 = no growth, -100 = all killed)
# Details: 10 µM unless noted
# Description: Growth inhibition of the M14 human tumor cell line is measured as a screen for anti-cancer activity. Cells are grown in 96 well plates and exposed to the test compound for 48 hours. Compounds are tested at a single concentration, which is 10^-5 M for most compounds. The reported endpoint is percent growth (GI% or GIPRCNT), where numbers from 0 - 100% represent growth inhibition, and numbers from -100% - 0 represent cell death. For example, a value of 40 represents 60% growth inhibition. A value of 0 means no net growth occurred over the course of the experiment. A value of -40 indicates 40% of cells at the beginning of the experiment died by the end of the experiment. A value of -100 means all cells are dead at the end of the experiment.
# NCI-60 Human Tumor Cell Lines Screen was performed using the standard one-dose NCI protocol, which is described in more detail at https://dtp.cancer.gov/discovery_development/nci-60/default.htm.
# Compounds with GIPRCNT values below 10 were considered active. Activity score was based on GIPRCNT using the following formula: […]
# Score is 0 for GIPRCNT values of 100 or above, 50 for GIPRCNT values of 0, and 100 for GIPRCNT values of -100.
row,Structure (SMILES),growth
1,CN1CCN(c2ccc(-c3cc4c(Nc5ccc(F)c(Cl)c5)ncnn4c3)cn2)CC1,83.8%
2,CCCCN(C)N=Nc1ccc(C(N)=O)cc1,102%
3,Fc1cc(-c2nnc3sc(-c4ccc(Cl)cc4Cl)nn23)c(Cl)cc1Cl,97.5%
4,BrCCCc1n(Cc2ccc3ccccc3c2)c2ccccc2[n+]1Cc1ccc2ccccc2c1,-60.4% (active)
5,CCOC(=O)Nc1ccc(-c2nc(-c3cccc(OCCN4CCOCC4)c3)c(-c3ccnc(Br)c3)[nH]2)cc1,57.4%
6,[O-][n+]1c2ccccc2[n+]([O-])c2c3ccccc3[nH]c21,98.5%
7,CSc1nc2ccc(C)cc2cc1/C=N/O,87.8%
8,N#CC1=C(N)Oc2c(sc3c(Br)cccc23)C1c1ccc([N+](=O)[O-])cc1 (stereo not given),3.87% (active)
9,Cc1cccc2c1S/C(=C/c1ccc([N+](=O)[O-])cc1)C2=O,98.2%
10,O=C1/C(=C/c2ccc(F)cc2)Sc2c(Br)cccc21,92.8%
11,CCN(CC)CCCNc1nc2ccccc2c2c(=O)c3cc(Cl)ccc3sc12,1.36% (active)
12,COc1ccc(CN2c3ccccc3CCc3ccccc32)cc1F,-8.51% (active)
13,Cc1c(C(=O)N[C@@H](Cc2ccccc2)C(=O)C(=O)NCc2ccc(F)cc2)[nH]c2ccccc2c1=O,103%
14,CNc1ccc(Nc2cccc(C)c2)c2c1C(=O)c1ccccc1C2=O,122%
15,COc1ccc(-c2cc(-c3ccc(Cl)cc3)c(C#N)c(=O)n2CCCCCC(=O)Nc2ccccc2N)cc1,-10.9% (active)
16,CCCCNC(=O)Oc1ccc(/C(=C(\C)c2ccc(Cl)cc2)c2ccc(OCCN(CC)CC)cc2)cc1,22.6%
17,O=C(O)c1cn(C2CC2)c2cc(N3CCN(C(=O)Nc4nc(-c5ccc(Cl)cc5)cs4)CC3)c(F)cc2c1=O,18.2%
18,O=C(N=c1oc2ccccc2cc1-c1cc2ccccc2[nH]1)Nc1ccc(Cl)cc1,79.6%
19,Fc1cc2c(cc1Cl)N(c1ncnc3ccc(-c4cnc5cnccn45)cc13)CC2,80.2%
20,Nc1nc(Cl)cc(=O)n1Cc1ccccc1,93.3%

row,Structure (SMILES),growth
1,O=C(CCOCCNC(=O)COc1ccc2c(c1)OCC(c1ccc(F)cc1)C2=O)NCCCC(O)(P(=O)(O)O)P(=O)(O)O (stereo not given),109%
2,CCCCCCn1c(-c2ccc(C(=O)O/N=C(\N)c3ccc(OC)cc3)cc2)nc(-c2ccccc2)c1-c1ccccc1,40.9%
3,NCCCNc1nc2ccccc2c2c(=O)c3cc(C(F)(F)F)ccc3sc12,-26.9% (active)
4,COc1ccc(-c2nc3sc(-c4ccc(Cl)cc4)cn3n2)cc1,91.1%
5,CNc1nc2c(s1)C(c1cccc(F)c1)CC(=O)N2 (stereo not given),106%
6,Cc1nn(-c2ccccc2)c(-n2ccnc2)c1/C=N/Nc1nc(-c2ccc(F)cc2)cs1,79.7%
7,CCCCOc1ccc(/C=N/NC(N)=S)cc1,78%
8,CCCCC1CCCC12NC(=O)NC2=O (stereo not given),109%
9,O=C(Nc1ccc(-c2nc(-c3cccc(OCCN4CCOCC4)c3)c(-c3ccnc(Br)c3)[nH]2)cc1)c1ccccc1,6.5% (active)
10,CCCCn1c(-c2ccc(C(=O)O/N=C(\N)c3ccc(OC)cc3)cc2)nc(-c2ccccc2)c1-c1ccccc1,51.3%
11,CCCCCCCCCCCCCCCCCCOc1ccccc1CC(=O)OCC[N+](CC)(CC)CC,26.8%
12,COC(=O)CCC/C=C\C[C@H]1C=CC(=O)/C1=C/C[C@@H](O)CCc1cccc(C(F)(F)F)c1,-32.4% (active)
13,COc1cc(C(=O)c2cnc(-c3c[nH]c4cccc(C)c34)[nH]2)cc(OC)c1OC,-2.55% (active)
14,CCOC(=O)CCN(C(=O)Nc1ccccc1)C1CCCCC1,108%
15,CCC(=O)Nc1ccc(-c2nc(-c3cccc(OC)c3)c(-c3ccnc(Br)c3)[nH]2)cc1,63.1%
16,Cc1cc2[nH]c(=O)c3c4ncccc4cn3c2cc1C,67.3%
17,C[C@]12CC[C@@H]3c4cc(OC(F)F)c(OS(N)(=O)=O)cc4CC[C@H]3[C@@H]1CC[C@@H]2O,5.82% (active)
18,COc1ccc(N)c(N)c1,101%
19,Cc1nc(/N=C(\N)NC(=O)Nc2cccc(Cl)c2)sc1C,50.5%
20,Cc1nc(NC(=O)COc2ccc(/C=C3\Cc4ccc(Cl)cc4C3=O)cc2)sc1C,114%
